The text below walks through data of PubChem BioAssay.

A short description of assay [1]: inhibitors of TNFa-induced NFkB p65 translocation, primary screen, imaging, HUVEC, MLSMR starter and 10KST1 sets (AID 438;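 active = inhibition above 20% together with a positive visual image hit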;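 also: compound added about 3h40 before a 20 min TNFalpha stimulation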;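 as to inhibition: signal is the nuclear over cytoplasmic p65 intensity ratio per well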). Conditions: HUVEC TNFa-induced p65 nuclear translocation; cell count: measured here: nuclei count (cytotoxicity indicator), at 2.08 µM; inhibition: at 2 µM, stronger effect = higher value, 0% TNFa-plus-vehicle, 100% no-TNFa wells.
A short description of assay [2]: inhibitors of mutant huntingtin aggregation, primary screen, imaging, exon1htt(103Q)mCFP cells, high-content imaging (AID 483;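 active = visual image review flags a hit and inhibition of aggregation exceeds 20%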;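 also: compound exposure lasted 3 days before fixation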;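 as to nuclei count: percent of the per-plate median nuclei count of sample wells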). The following applies: exon1htt(103Q)mCFP cell line, aggregate imaging, at 2 µM; inhibition of aggregation: stronger effect = higher value; nuclei count: measured here: cell count, toxicity.
Assay [3] in a line: inhibitors of E-selectin induction by TNFa, primary screen, imaging, HUVEC, immunofluorescence, MLSMR starter and 10KST1 sets (AID 487;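 active = visually confirmed hit in the image check and inhibition above 20%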;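 as to inhibition: signal is fraction of cell area covered by stained E-selectin grains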;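 as to nuclei count: 100% = median nuclei count of all wells on the same plate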). The following applies: HUVEC TNFalpha-induced E-selectin immunofluorescence imaging, at 2 µM; inhibition: stronger effect = higher value; nuclei count: measured here: cell number, toxicity.
Assay [4] addresses Voltage-gated potassium channel subunit beta-2 (Rattus norvegicus) (UniProt P62483). In words: KvBeta enzyme negative modulators, primary screen, biochemical, NADPH fluorescence (AID 622;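 active = fluorescence slope higher than the sample average by over 3 SD, cut at about -0.22 in these data, passing the limit was not always enough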;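 also: slope of raw intensity against log time taken from 70 to 1610 s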). The following applies: recombinant KvBeta, 4-cyanobenzaldehyde reduction, at 10 µM, stronger effect = higher value.
Assay [5] has the same target. In words: KvBeta positive modulators, primary screen, biochemical, NADPH fluorescence (AID 623;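 active = NADPH fluorescence slope more negative than the mean of all samples by about 3 SD, 99.7% confidence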;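 also: fluorescence intensity change per second fitted from 20 to 320 s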). The following applies: Recombinant KvBeta, NADPH fluorescence decrease slope, 10 min; at 10 µM; stronger effect = lower value.
For assay [6], the target named is Alpha-2C adrenergic receptor (Homo sapiens) (UniProt P18825). Description: modulators of alpha2C/GIRK thallium flux, primary screen, cell-based, HEK293 alpha2C/GIRK1/2 (AID 624).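 Also: slope of fluorescence ratio to pre-addition baseline per second over 15 to 24 s.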 The following applies: thallium flux BTC fluorescence, at 10 µM, actives lie on both sides.
A short description of assay [7]: inhibitors of Sendai virus-induced IRF3 signaling, primary screen, TLR/RLR signaling modifier project, cell-based, Sendai virus stimulus, luciferase, 10K MLSCN set (AID 602276;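 active = inhibition at or above 50% at 10 µM; inactive = inhibition below 50%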;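 also: firefly luciferase from ISG56 promoter only with Renilla not read in this screen; 0% = Sendai virus plus DMSO and 100% = medium plus DMSO without virus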). Conditions: HEK293 RL24 IRF3 luciferase reporter, at 10 µM, stronger effect = higher value.
Assay [8] is described as follows: inhibitors of poly I:C-induced TLR3 signaling, primary screen, cell-based, poly I:C stimulus, luciferase, 10K MLSCN set (AID 602277;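 active = inhibition of the reporter signal at or above 50%; inactive = inhibition below 50%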). The following applies: HEK293-TLR3 RL24 IRF3 luciferase reporter, at 10 µM, stronger effect = higher value. For orientation: A reporter such as luciferase makes a cellular process visible.

Calls of active or inactive are those of the source.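 The calls were made as follows, unless noted: active = fluorescence slope after compound addition differing from the mean of all screened samples at 99.7% confidence, in either direction; inactive = the rest.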

Chain of Alpha-2C adrenergic receptor (Homo sapiens) (P18825 whole entry, looked up): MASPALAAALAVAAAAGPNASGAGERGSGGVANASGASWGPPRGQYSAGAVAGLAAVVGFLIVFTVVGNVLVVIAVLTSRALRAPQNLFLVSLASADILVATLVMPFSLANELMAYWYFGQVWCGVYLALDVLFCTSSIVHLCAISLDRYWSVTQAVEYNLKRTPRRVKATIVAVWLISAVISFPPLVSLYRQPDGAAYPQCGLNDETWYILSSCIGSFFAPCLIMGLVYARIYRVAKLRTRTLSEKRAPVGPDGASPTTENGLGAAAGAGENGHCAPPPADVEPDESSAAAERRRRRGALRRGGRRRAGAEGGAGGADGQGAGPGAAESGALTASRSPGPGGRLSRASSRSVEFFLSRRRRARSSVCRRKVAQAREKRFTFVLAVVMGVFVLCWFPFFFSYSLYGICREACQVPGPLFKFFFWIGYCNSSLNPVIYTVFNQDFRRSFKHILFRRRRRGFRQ
Chain of Voltage-gated potassium channel subunit beta-2 (Rattus norvegicus) (P62483 whole entry, looked up): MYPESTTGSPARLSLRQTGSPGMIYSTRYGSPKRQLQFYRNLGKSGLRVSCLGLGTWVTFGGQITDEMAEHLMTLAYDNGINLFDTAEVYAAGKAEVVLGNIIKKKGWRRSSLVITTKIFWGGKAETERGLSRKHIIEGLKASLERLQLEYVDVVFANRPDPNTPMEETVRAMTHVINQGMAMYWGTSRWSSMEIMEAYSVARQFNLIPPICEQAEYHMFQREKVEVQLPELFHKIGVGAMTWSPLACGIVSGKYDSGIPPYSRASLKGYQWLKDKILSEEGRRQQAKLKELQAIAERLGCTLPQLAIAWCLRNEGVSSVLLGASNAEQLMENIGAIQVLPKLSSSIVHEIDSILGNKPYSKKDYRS

Broadly, the inhibition is the change of the read-out against control, counted positive when it falls. In the case of `Cc1ccc(NC(=O)CCC(=O)OCC(F)(F)C(F)F)cc1`, the cell count in assay [1] came out at 551. The inhibition in assay [1] was -2.4% (inactive); in assay [3], -2.3% (inactive); in assay [7] it was 3.35% (inactive); in assay [8], 35.3% (inactive). Besides, the inhibition of aggregation in assay [2] is 2% (inactive). The nuclei count in assay [2] is 69.2%; in assay [3], 91.8%. In addition, the fluorescence slope in assay [4] was -0.454 (inactive). In assay [5], the NADPH fluorescence slope was 6.2e-06 (inactive). Besides, the slope in assay [6] was 0.00371 (inactive).

On to `COC(=O)CCC(NC(=O)c1cc(-c2ccc3c(c2)OCCO3)oc1C)C(=O)OC` (centres undefined), for which the cell count in assay [1] turned out to be 320. The inhibition was 20% (active) in assay [1], 13.3% (inactive) in assay [3], -2.55% (inactive) in assay [7] and -6.77% (inactive) in assay [8]. The inhibition of aggregation in assay [2] is 0.3% (inactive). Besides, the nuclei count in assay [2] and in assay [3] was 104% each time. In addition, the fluorescence slope in assay [4] is -0.48 (inactive). In assay [5], the NADPH fluorescence slope is -3e-05 (inactive). Besides, the slope in assay [6] is 0.00476 (inactive).

In the case of `COc1ccc(NC(=O)C2CCCCN2S(=O)(=O)c2ccc(F)cc2)cc1` (centres undefined), the cell count in assay [1] was found to be 630. Moreover, the inhibition was 3.7% (inactive) in assay [1], -67.7% (inactive) in assay [3], 15.6% (inactive) in assay [7] and 42.2% (inactive) in assay [8]. In addition, the inhibition of aggregation in assay [2] is 27.3% (inactive). The values for the nuclei count in assay [2] and in assay [3] were 76.6% and 105%, respectively. Also, in assay [4], the fluorescence slope is -0.584 (inactive). The NADPH fluorescence slope in assay [5] is -2.4e-05 (inactive). Besides, the slope in assay [6] is 0.00664 (inactive).

As for `CCn1c(SCC(=O)Nc2ccccc2F)nc2c(c1=O)SC(C)C2` (centres undefined), the cell count in assay [1] is 339. Besides, the inhibition in assay [1] was -2.2% (inactive); in assay [3], -2% (inactive); in assay [7], 3.68% (inactive); in assay [8], 8.8% (inactive). Moreover, the inhibition of aggregation in assay [2] was -3.7% (inactive). Moreover, the figures for the nuclei count in assay [2] and in assay [3] were 104% and 117%, respectively. For the same compound, the fluorescence slope in assay [4] is -0.554 (inactive). Moreover, in assay [5], the NADPH fluorescence slope is -3.3e-06 (inactive). Besides, the slope in assay [6] was 0.00612 (inactive).

Turning to `COc1cccc(C(=O)Nc2c(C(N)=O)oc3ccccc23)c1`, the cell count in assay [1] stood at 702. Besides, the inhibition in assay [1] is -14.6% (inactive); in assay [3], -34.6% (inactive); in assay [7], 10.6% (inactive); in assay [8], 25.5% (inactive). Further, the inhibition of aggregation in assay [2] was 28.5% (inactive). For the same compound, the nuclei count in assay [2] amounted to 89.2%; in assay [3] it was 121%. Besides, in assay [4], the fluorescence slope was -0.545 (inactive). Further, the NADPH fluorescence slope in assay [5] is -4.8e-05 (inactive). Also, the slope in assay [6] was 0.00682 (inactive).

As to `CCOc1ccccc1N(C(=O)c1ccco1)C(C(=O)NC1CCCC1)c1cccnc1` (centres undefined), the cell count in assay [1] amounted to 634. Further, the inhibition was -9.3% (inactive) in assay [1], 10% (inactive) in assay [3], -2.81% (inactive) in assay [7] and 13.5% (inactive) in assay [8]. The inhibition of aggregation in assay [2] is 12.2% (inactive). Besides, the nuclei count in assay [2] worked out at 79.6%; in assay [3], 116%. The fluorescence slope in assay [4] is -0.563 (inactive). In assay [5], the NADPH fluorescence slope is 2.3e-05 (inactive). The slope in assay [6] is 0.00563 (inactive).

For `O=C(O)Cn1cc(C(=O)c2ccco2)c2ccccc21`, in assay [1], the cell count was 316. Moreover, the inhibition in assay [1] is 16.3% (inactive); in assay [3], 30.1% (inactive); in assay [7] it was 0.251% (inactive); in assay [8] it was 8.5% (inactive). Moreover, the inhibition of aggregation in assay [2] is 3.6% (inactive). The nuclei count in assay [2] was determined as 108%; in assay [3] it was 104%. Moreover, the fluorescence slope in assay [4] was -0.487 (inactive). The NADPH fluorescence slope in assay [5] is -1.2e-05 (inactive). The slope in assay [6] was 0.00668 (inactive).

With `NC(=O)C1(N2CCCCC2)CCN(CC(=O)Nc2cc(Cl)ccc2Cl)CC1`, the cell count in assay [1] came to 357. Further, the inhibition in assay [1] is -3% (inactive); in assay [3], 26.7% (inactive); in assay [7], -15.6% (inactive); in assay [8], -7.63% (inactive). Also, the inhibition of aggregation in assay [2] was 14.8% (inactive). Also, the nuclei count in assay [2] is 86.2%; in assay [3] it was 74.8%. In addition, the fluorescence slope in assay [4] was -0.583 (inactive). Besides, in assay [5], the NADPH fluorescence slope is -5.7e-05 (inactive). Besides, in assay [6], the slope was 0.00416 (inactive).

Take `Cc1cc2c(c(=O)o1)C(C13C=CC(CC1)C3)C(C#N)=C(N)O2` (centres undefined): the cell count in assay [1] turned out to be 326. For the same compound, the inhibition was 5.3% (inactive) in assay [1], -56.1% (inactive) in assay [3], 5.92% (inactive) in assay [7] and 13.6% (inactive) in assay [8]. Also, the inhibition of aggregation in assay [2] was -3.9% (inactive). The nuclei count in assay [2] worked out at 102%; in assay [3], 118%. For the same compound, the fluorescence slope in assay [4] is -0.499 (inactive). Also, the NADPH fluorescence slope in assay [5] was -5.8e-05 (inactive). Also, the slope in assay [6] is 0.0051 (inactive).

For `O=C(NCc1cccnc1)c1ccc(Cl)c(Cl)c1`, in assay [1], the cell count was 751. Further, the inhibition was -5% (inactive) in assay [1], 16.9% (inactive) in assay [3], 17% (inactive) in assay [7] and 7.17% (inactive) in assay [8]. In assay [2], the inhibition of aggregation is 25.4% (inactive). The nuclei count in assay [2] and in assay [3] was 102% in each case. Moreover, the fluorescence slope in assay [4] was -0.639 (inactive). For the same compound, in assay [5], the NADPH fluorescence slope is -5.9e-06 (inactive). In addition, the slope in assay [6] is 0.00439 (inactive).

With `CCn1c(CNc2ccc(OC)cc2)nnc1SCC(=O)c1ccc(OC)cc1`, in assay [1], the cell count was determined as 544. For the same compound, the inhibition in assay [1] was -16.9% (inactive); in assay [3], -101% (inactive); in assay [7] it was 10% (inactive); in assay [8], 14.7% (inactive). Moreover, the inhibition of aggregation in assay [2] was 1.8% (inactive). Further, the nuclei count in assay [2] came to 100%; in assay [3] it was 107%. In addition, the fluorescence slope in assay [4] is -0.502 (inactive). In assay [5], the NADPH fluorescence slope was 7.7e-06 (inactive). Further, the slope in assay [6] is 0.00516 (inactive).

With `COC(=O)Cn1ncc2c(C)n(Cc3ccccc3)c(C)c2c1=O`, the cell count in assay [1] turned out to be 732. The inhibition in assay [1] was -5.2% (inactive); in assay [3], -72.2% (inactive); in assay [7], -29.4% (inactive); in assay [8], -89.1% (inactive). In addition, in assay [2], the inhibition of aggregation is 15.7% (inactive). For the same compound, the nuclei count in assay [2] came to 88.1%; in assay [3], 122%. Also, the fluorescence slope in assay [4] is -0.563 (inactive). In assay [5], the NADPH fluorescence slope is -2.4e-05 (inactive). Moreover, the slope in assay [6] was 0.00743 (inactive).

In the case of `CCCc1cc(C(=O)Nc2ccccc2C(=O)OC)no1`, the cell count in assay [1] is 864. Further, the inhibition in assay [1] is 5.5% (inactive); in assay [3], -50.4% (inactive); in assay [7], -14.6% (inactive); in assay [8], -14.1% (inactive). Moreover, the inhibition of aggregation in assay [2] is 4.8% (inactive). Besides, the nuclei count in assay [2] is 92.4%; in assay [3], 111%. Besides, the fluorescence slope in assay [4] was -0.629 (inactive). The NADPH fluorescence slope in assay [5] was -3.3e-06 (inactive). For the same compound, the slope in assay [6] was 0.0059 (inactive).

With `CC(=O)C1=C(O)C(=O)N(C2CCCCC2)C1c1ccccc1` (centres undefined), the cell count in assay [1] amounted to 467. For the same compound, the inhibition in assay [1] is -10.8% (inactive); in assay [3], -95.4% (inactive); in assay [7], 18.2% (inactive); in assay [8], 15.5% (inactive). The inhibition of aggregation in assay [2] was -19.1% (inactive). Besides, the nuclei count in assay [2] amounted to 104%; in assay [3], 176%. Also, the fluorescence slope in assay [4] was -0.448 (inactive). Moreover, the NADPH fluorescence slope in assay [5] was -9.9e-06 (inactive). The slope in assay [6] is 0.00562 (inactive).
